Assay results as given in PubChem BioAssay (NCI).
About 79,000 compounds went through this panel and 15% of them were active in at least one assay; those are over-represented in the sample as a whole. Rule as the data show it: active = growth inhibition above about 70%; inactive = the rest.

Experiments:
[1] = NCI Yeast Anticancer Drug Screen. Data for the rad50 strain (AID 155);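 also: 0% = growth of vehicle-only cultures of the same strain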; settings: S. cerevisiae rad50 strain growth inhibition; at 50.0 µM; stronger effect = higher value
Procedure, shortened: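 Cells are treated with compound, grown, and their growth is then scored against vehicle-only cultures of the same repair-deficient yeast strain.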

[2] = NCI Yeast Anticancer Drug Screen. Data for the mec2-1 strain (AID 157); settings: S. cerevisiae mec2-1 strain, at 50.0 µM, stronger effect = higher value
Procedure, shortened: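 Test agents were screened against the mec2-1 yeast strain, with defined DNA repair or cell cycle alteration. Growth was scored as inhibition against vehicle-only controls.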

[3] = NCI Yeast Anticancer Drug Screen. Data for the sgs1 mgt1 strain (AID 161);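 also: 0% = growth of cultures given vehicle only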; settings: S. cerevisiae sgs1 mgt1 strain, at 50.0 µM, stronger effect = higher value
Procedure, shortened: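 Mutant yeast exposed to compound; growth scored against vehicle-only wells.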

[4] = NCI Yeast Anticancer Drug Screen. Data for the cln2 rad14 strain (AID 165);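 also: 0% = growth equal to vehicle treated cultures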; settings: S. cerevisiae cln2 rad14 strain, at 50.0 µM, stronger effect = higher value
Procedure, shortened: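 Growth of compound-exposed yeast (cln2 rad14 genotype) measured and expressed as inhibition relative to vehicle.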

[5] = NCI Yeast Anticancer Drug Screen. Data for the bub3 strain (AID 167); settings: S. cerevisiae bub3 mutant strain, at 50.0 µM, stronger effect = higher value
Procedure, shortened: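 Part of a panel of yeast mutants defective in DNA damage repair or cell cycle regulation. Each strain is grown with compound, and inhibition is calculated relative to solvent-treated cultures.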

[6] = NCI Yeast Anticancer Drug Screen. Data for the mlh1 rad18 strain (AID 175); settings: S. cerevisiae mlh1 rad18 strain growth inhibition; at 50.0 µM; stronger effect = higher value
Procedure, shortened: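 In this whole-cell yeast screen, a strain with altered DNA damage repair is challenged with compound, and its growth is measured against matched vehicle-treated controls.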

Measured: growth inhibition

CCCCCCCCCCCCCC(=O)OCCCC
inactive: [1] -25.6% | [2] -54.4% | [3] -59.1% | [4] -143% | [5] -52% | [6] -7.35%

CN(C)CC1CCCC/C1=N/OC(=O)c1ccc(Cl)cc1 (stereo unspecified)
inactive: [1] 0.15% | [2] 2.1% | [3] 10.9% | [4] 11.4% | [5] -4.6% | [6] 13.7%

CCCOc1ccc(C(=O)C(=O)c2ccccc2)cc1
inactive: [1] 13.4% | [2] -0.2% | [3] -3.95% | [4] 0.8% | [5] 11.4% | [6] 7%

CCCN(CCC)S(=O)(=O)c1ccc(NC(=O)Oc2ccc([N+](=O)[O-])cc2)cc1
inactive: [1] 42.5% | [2] 18.1% | [3] 33.5% | [4] 29.9% | [5] 5.85% | [6] 34.4%

C=CCC1=C(C)C(OC(=O)/C=C/c2ccco2)CC1=O (stereo unspecified)
inactive: [1] 10.3% | [2] -5.2% | [3] 8.6% | [4] -5.5% | [5] 30.3% | [6] -0.2%

O=C(N1CCOCC1)C12OC3CC(CC(C3)O1)O2
inactive: [1] 8.5% | [2] 1.95% | [3] 3.45% | [4] 11.2% | [5] 17.6% | [6] 4.65%

Nc1cccc(C(F)(F)F)c1
inactive: [1] -20.8% | [2] 0.25% | [3] -16.3% | [4] -58.5% | [5] 18.4% | [6] -0.05%

COc1ccccc1C(O)(c1ccccc1OC)C1(O)CCN(C)CC1
inactive: [1] -10.8% | [2] -10.9% | [3] -4.8% | [4] -4.45% | [5] -5.3% | [6] -10.4%

O=C(O)c1ccnc2c(S(=O)(=O)O)cccc12
inactive: [1] 14.7% | [2] -2.05% | [3] -0.95% | [4] -35.5% | [5] 3.25% | [6] 12.4%

O=C1CCCC(=O)N1CCCO
inactive: [1] 10.1% | [2] -6.4% | [3] -24.2% | [4] -91% | [5] -6.4% | [6] 6.5%

Cn1c(NC(=O)C(=O)NC23CC4CC(CC(C4)C2)C3)nc2ccccc21
inactive: [1] -1.9% | [2] -11.4% | [3] -9.7% | [4] 5.8% | [5] -7.25% | [6] 8.55%

COc1ccc(-c2nnc(-c3ccc(OC)cc3)o2)cc1
inactive: [1] 20.1% | [2] -2.85% | [3] 16.5% | [4] 0.2% | [5] 1.15% | [6] -7.95%

Nn1c(=O)[nH]c2ncn(Cc3ccccc3)c2c1=O
inactive: [1] 4.3% | [2] -21.9% | [3] 9.2% | [4] 16.9% | [5] -3% | [6] 3.35%

Cn1c(=O)c2c(nc(N)n2C)n(C)c1=O
inactive: [1] -16.8% | [2] -8.35% | [3] 5.8% | [4] -30.2% | [5] -33.6% | [6] -20.4%

CCn1c(=O)c2[nH]c(Cl)nc2n(CC(C)Cl)c1=O (stereo unspecified)
inactive: [1] 19.1% | [2] -5% | [3] 6.15% | [4] 17.8% | [5] 5.35% | [6] 19.1%

CC(O)COC(C)c1ccccc1 (stereo unspecified)
inactive: [1] 9.05% | [2] 0.3% | [3] -0.7% | [4] 5.35% | [5] -6.45% | [6] 2.1%

CCCCC1(CO)NC(=O)NC1=O (stereo unspecified)
inactive: [1] -4.5% | [2] -13.9% | [3] -8.7% | [4] 8.95% | [5] 2.75% | [6] -1.4%

CCC1(C)N=C(C(N)=O)c2ncn(N=C(C)C)c2N1 (stereo unspecified)
inactive: [1] -15.8% | [2] -30.2% | [3] -24.3% | [4] 14.2% | [5] -10.5% | [6] -16.6%

CCOC1(c2ccccc2)c2ccccc2Sc2ccccc21
inactive: [1] -12.5% | [2] 12.7% | [3] 5.5% | [4] -6.1% | [5] 14.4% | [6] 16.3%

CCCCCCC(O)C/C=C\CCCCCCCCO (stereo unspecified)
inactive: [1] 11.9% | [2] -20.9% | [3] 13.3% | [4] -27.6% | [5] 27.1% | [6] 18.4%

COC(=O)C1(CC(=O)c2ccc(Cl)cc2)NC(=S)NC(=O)C1C#N (stereo unspecified)
inactive: [1] 13.6% | [2] 12.6% | [3] 8% | [4] 7.95% | [5] -10.9% | [6] 22.5%

COc1ccc(C2CC(=O)N(CC(=O)O)C(=O)C2)cc1
inactive: [1] 13.9% | [2] 14.8% | [3] 8.3% | [4] -17% | [5] -9.4% | [6] 7.55%

CC12CS(=O)(=O)CC1O2 (stereo unspecified)
inactive: [1] 1.65% | [2] 3.25% | [3] 2.2% | [4] 1.9% | [5] 2.2% | [6] -13.4%

COc1ccc([Se][Se]c2ccc(OC)cc2NC(C)=O)c(NC(C)=O)c1
inactive: [1] 19.8% | [2] -6.8% | [3] 18.1% | [4] 16.1% | [5] 27.9% | [6] 7.15%

COc1ccc2c(O)cc(C(=O)O)c(-c3ccccc3)c2c1
inactive: [1] -4.7% | [2] -12.8% | [3] -3.95% | [4] -17.5% | [5] 5.05% | [6] -22.6%

O=[N+]([O-])c1ccc(SC2=NCCCN2C2CCCCC2)c(Cl)c1
inactive: [1] -0.1% | [2] -13.9% | [3] 12.8% | [4] 13.8% | [5] 12.6% | [6] -9%

COC(=O)c1nc(NN)[nH]c(=O)c1C
inactive: [1] -2.1% | [2] -21.1% | [3] -27.6% | [4] 3.35% | [5] -26.6% | [6] -15.1%

CC(=O)OC1COC(n2c(O)c(N=NC(N)=S)c3cc(Br)ccc32)C(OC(C)=O)C1OC(C)=O (stereo unspecified)
inactive: [1] 41.1% | [2] 8.2% | [3] 46.2% | [4] -34.2% | [5] 27.1% | [6] 31.1%

O=C1C=CC(=CC=C2C=CN(CCCCCCO)C=C2)C=C1
inactive: [1] 18.4% | [2] 6.05% | [3] 26.2% | [4] 13.8% | [5] 8.65% | [6] 16.1%

COc1ccc(C2S/C(=C\c3cccc(OC)c3)C(=O)N2NC(=O)Cc2ccccc2)cc1 (stereo unspecified)
inactive: [1] -12.8% | [2] -27.1% | [3] -2.75% | [4] -37.5% | [5] -19.4% | [6] -10.8%

CC(=O)Nc1ccc(/C=c2\sc3nnc(CCC(=O)Nc4ccccc4Cl)n3c2=O)cc1
inactive: [1] -16.4% | [2] -17.7% | [3] -20.1% | [4] 7.6% | [5] 7.1% | [6] -9.55%

c1ccc2[nH]c(CN3CCCCC3)cc2c1
inactive: [1] 7.15% | [2] -10.1% | [3] -8.95% | [4] -18.8% | [5] -13.2% | [6] 11.8%

CCOC(=N)c1cn(C2OC(CO)C(O)C2O)c2nc[nH]c(=O)c12 (stereo unspecified)
inactive: [1] 3.35% | [2] -5.25% | [3] 11.2% | [4] 23.4% | [5] 16.2% | [6] 0.4%

CCNC(=O)NS(=O)(=O)c1ccc(Sc2ccc(C)cc2)nc1
inactive: [1] -11.2% | [2] -7.3% | [3] -1.1% | [4] -20.5% | [5] 7.2% | [6] 0.7%

C/C(=N/Nc1ccc([N+](=O)[O-])cc1[N+](=O)[O-])C(CC(C(=O)Nc1ccccc1C)/C(C)=N\Nc1ccc([N+](=O)[O-])cc1[N+](=O)[O-])C(=O)Nc1ccccc1C (stereo unspecified)
inactive: [1] 18.4% | [2] 25.9% | [3] 4.9% | [4] 10.3% | [5] 8.75% | [6] 43.6%

Cc1cccc(NC(=S)Nc2ccc(-c3ccc(NC(=S)Nc4cccc(C)c4)cc3)cc2)c1
inactive: [1] -0.2% | [2] 22.6% | [3] 29.9% | [4] 0.15% | [5] 16.2% | [6] 34.7%

CN(C)Cc1ccccc1COC(=O)c1ccc(Cl)cc1
inactive: [1] 12.8% | [2] 11.5% | [3] 15.1% | [4] 9.75% | [5] 17.4% | [6] 20.9%

O=S(=O)(N/C(=C(\NS(=O)(=O)c1ccccc1)c1ccccc1)c1ccccc1)c1ccccc1
inactive: [1] 63.7% | [2] 6.15% | [3] 39% | [4] 18.3% | [5] 60.9% | [6] 61.2%

Cc1ccc(NC(=O)c2cc3c(cc2Cl)Sc2nccn2S3(=O)=O)cc1
inactive: [1] 21.7% | [2] 11.3% | [3] 12.7% | [4] -25.9% | [5] 11.4% | [6] 39.1%

CC(O)(C(=O)c1ccccc1)c1ccccc1 (stereo unspecified)
inactive: [1] -16.4% | [2] -25.1% | [3] -16.4% | [4] -8.15% | [5] -18.4% | [6] 0.6%

O=c1cc(N2CCOCC2)n2c(ccc3ccccc32)n1
inactive: [1] -17.9% | [2] -2.4% | [3] -10.4% | [4] 13.2% | [5] 22% | [6] -2.6%
